Test results reported in PubChem BioAssay AID2284351 (EPA ToxCast).
Calls of active or inactive are those of the source. How the source made its calls: active means hit-call score of the fitted dose curve at least 0.9, where 1 is the maximum; inactive means score below 0.9.

Target: Peroxisome proliferator-activated receptor gamma (Homo sapiens) (UniProt P37231)
Test: ATG_hPPARg_EcoTox2: Attagene TRANS-FACTORIAL EcoTox-2 HepG2 Assay for human Peroxisome Proliferator-activated Receptor gamma (PPARg)
Protocol: ATG_EcoTox2 is a cell-based, multiplexed assay created by modifying the existing Attagene TRANS-FACTORIAL system to include a panel of nuclear receptors from some or all the following species: human (Homo sapiens), african clawed frog (Xenopus laevis), rainbow trout (Oncorhynchus mykiss), japanese medaka (Oryzias latipes), and zebrafish (Danio rerio). The ECOTOX2-FACTORIAL format uses HepG2, a human liver cell line, with measurements taken at 24 hours after chemical dosing in a 24-well plate. ATG_hPPARg_EcoTox2 is one of 29 assay components calculated in the ATG_EcoTox2 assay. It is designed to make measurements of mRNA induction, a form of inducible reporter, as detected with fluorescence intensity signals by Reverse transcription polymerase chain reaction (RT-PCR) and Capillary electrophoresis technology.The assay endpoint ATG_hPPARg_EcoTox2 was analyzed in the positive analysis fitting direction relative to DMSO as the negative control and baseline of activity. Using a type of inducible reporter, measures of mRNA for gain-of-signal activity can be used to understand the reporter gene at the transcription factor-level as they relate to the gene PPARg. Furthermore, this assay endpoint can be referred to as a primary readout, because this assay has produced multiple assay endpoints where this one serves a reporter gene function. To generalize the intended target to other relatable targets, this assay endpoint is annotated to the nuclear receptor intended target family, where the subfamily is non-steroidal.
Human liver HepG2 cells are transiently transfected with multiple reporter transcription units (MRTUs) in 6-well plates using FuGene 6 reagent (Roche; 3 ml FuGene/1 mg DNA). The MRTU constructs are regulated by a cis-regulating element (promoter). Each RTU expresses a GAL4-UAS that regulates the transcription of a nearby target reporter gene sequence. A major difference between the CIS and TRANS system is that in CIS activities of endogenous TFs are measured, whereas the TRANS assay evaluates changes in activities of exogenous, chimeric NR-Gal4 proteins. […] At the end of 24 hour incubation, total RNA was isolated using TriZol reagent (Invitrogen). The isolated RNA is then reverse-transcribed using oligo(dT) primer and Mo-MLV reverse transcriptase (Invitrogen) with DNAse I (Ambion) treatment for 30 min. The one-tenth of the produced cDNA was amplified by PCR using Taq DNA polymerase (Invitrogen) and two reporter sequence-specific primers. […] The fragments were purified using Qiaquick PCR columns (Qiagen), analyzed on an ABI 3130xL genetic analyzer (Applied Biosystems) with peak positions identified by using a set of X-rhodamine (ROX)-labeled MapMarker1000 molecular weight standards (BioVentures). […]

Chain of Peroxisome proliferator-activated receptor gamma (Homo sapiens) (P37231 whole entry, looked up): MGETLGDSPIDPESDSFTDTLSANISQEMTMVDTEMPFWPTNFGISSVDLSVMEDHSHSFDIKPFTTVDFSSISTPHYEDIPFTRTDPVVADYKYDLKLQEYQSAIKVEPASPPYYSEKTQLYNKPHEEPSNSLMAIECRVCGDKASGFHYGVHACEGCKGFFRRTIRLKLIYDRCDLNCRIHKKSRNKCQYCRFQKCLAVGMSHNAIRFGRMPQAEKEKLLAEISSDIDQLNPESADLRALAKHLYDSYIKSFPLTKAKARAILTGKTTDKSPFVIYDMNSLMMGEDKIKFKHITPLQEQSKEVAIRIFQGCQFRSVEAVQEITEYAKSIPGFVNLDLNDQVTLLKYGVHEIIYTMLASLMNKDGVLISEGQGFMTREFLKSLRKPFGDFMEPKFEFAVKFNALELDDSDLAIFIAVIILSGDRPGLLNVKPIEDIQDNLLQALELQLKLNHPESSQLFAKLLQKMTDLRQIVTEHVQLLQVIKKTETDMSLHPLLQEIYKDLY

| SMILES | AC50 |
| --- | --- |
| O=S(=O)(O)C(F)(F)C(F)(F)C(F)(F)C(F)(F)C(F)(F)C(F)(F)F | 42.7 µM (active) |
| [Cl][Sn]([c]1ccccc1)([c]1ccccc1)[c]1ccccc1 | 0.0461 µM (active) |
| O=P(Oc1ccccc1)(Oc1ccccc1)Oc1ccccc1 | 5.76 µM (active) |
| CCCCOCN(C(=O)CCl)c1c(CC)cccc1CC | 1.53 µM (active) |
